Bioassay records: PubChem BioAssay, several laboratories
Shown are actives, neighbours in structure and some others; about 2.5% of the full set was active somewhere.
aSyn 5UTR inh: MLPCN primary screen, SNCA 5' untranslated region; actives 0.82% (n = 300,000); inhibition, % (tested at 7.5 µM); alpha-synuclein 5'UTR reporter, inhibitor activity; in the data active = inhibition above about 60%;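 also: H4 neuroglioblastoma cells stably carrying SNCA 5'UTR luciferase fusion; 0% = DMSO wells and 100% = positive control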
KLF5 inh: kruppel-like factor 5 inhibition. DLD-1 KLF5 promoter-luciferase reporter, luminescence. inhibition, % at 5 µM. actives 0.23% (n = 290,000);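 active = inhibition above a per-plate limit of that plate's mean compound inhibition plus 3 SD, cut at about 60% in these data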;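 also: 0% = DMSO wells and 100% = LY294002 at 200 µM; higher means less KLF5 promoter-driven luciferase light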
ANO1 block: mouse TMEM16A channel inhibition, primary screen; Q8BHY3; AID 588511; actives 1.2% (n = 310,000); normalized B-score (activity score, 25-100; higher = stronger inhibition) at 10 µM; HEK293 TMEM16A/YFP iodide influx fluorescence, ionomycin;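 active = ratio plate-corrected score three or more library SD toward inhibition, starting fluorescence score within five deviations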;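 also: score derived from kinetic fluorescence span divided by baseline fluorescence per well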
697 NFkB inh: inhibitors of the PMA/ionomycin-induced NF-kB reporter in 697 B cells; actives 0.33% (n = 330,000); 697 B-cell NF-kB luciferase reporter, 16 h; inhibition, % at 4 µM; AID 435022; in the data active = inhibition above about 35%
ANO1 activ: activators or potentiators of mouse TMEM16A chloride channel; Q8BHY3; HEK293 TMEM16A/YFP-H148Q/I152L, iodide quench fluorescence; hits give low values; B-score at 10 µM; actives 0.3% (n = 340,000);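 active = fluorescence-ratio B-score plate-corrected deviation score at least 3 library SD below zero, with starting fluorescence score within 5 deviations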;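 also: channel opened by trigger with iodide after compound preincubation; score built on the fluorescence ratio of max minus min over baseline; more negative score means more quench and so TMEM16A activation or potentiation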
Jurkat NFkB inh: inhibitors of the PMA/ionomycin-induced NF-kB reporter in Jurkat cells; PMA/ionomycin-induced NF-kB luciferase reporter, luminescence; inhibition, % at 4 µM; actives 0.53% (n = 330,000); AID 435003; in the data active = inhibition above about 50%
* hit, by the source's call; i = inactive; x = no result given.

SMILES | aSyn 5UTR inh | KLF5 inh | ANO1 block | 697 NFkB inh | ANO1 activ | Jurkat NFkB inh
COc1c(C)cc(C(=O)C2CCCN(S(=O)(=O)N(C)C)C2)cc1C (stereo unspecified) | 11 | -32 | i | -18 | i | -15
COc1cc(C(=O)NC(=S)N(CCc2ccccc2)CCc2ccccc2)cc(OC)c1OC | 69* | -4 | i | -14 | i | 2
COCCn1c(=O)c2c(nc3n2CC(C)CN3CCc2ccccc2)n(C)c1=O (stereo unspecified) | 67* | -15 | i | 2 | i | -5
COc1ccc(-c2nn(-c3ccccc3)cc2C(=O)N/N=C/c2ccc([N+](=O)[O-])o2)cc1 | -26 | 15 | i | 17 | -6.9* | 15
COc1cccc(-c2nnc3n2N=C(c2cc(OC)ccc2OC)CS3)c1 | 29 | -8 | i | 6 | i | 17
C/C(=N\Nc1ncc(Cl)cc1Cl)c1ccccn1 | 101* | -33 | x | x | -7.8* | x
Cc1csc(Nc2nc(N)c(C(=O)Nc3ccccc3)o2)n1 | -131 | -94 | i | -30 | i | -62
CCOC(=O)C(CC)/C(C)=N\NC(=O)c1ccccc1O (stereo unspecified) | 93* | 16 | i | -16 | i | -4
COc1ccc(CNC(=S)N/N=C(/C)c2ccccc2)cc1 | -107 | -60 | 25* | -108 | i | -48
CN(C)c1ccc(O)c2c1CC1CC3[C@@H](N(C)C)C(=O)C(C(N)=O)C(=O)[C@]3(O)C(=O)C1C2=O (stereo partly specified) | x | x | x | 19 | -9.4* | 7
CCc1cccc2c1Sc1ccccc1CC2N1CCNCC1 (stereo unspecified) | 104* | x | i | -30 | i | 7
Fc1cc(Br)ccc1Nc1nc2ccccc2n2nnnc12 | -27 | 1 | i | -19 | i | -19
CC(C)CC1Nc2ccc(C(=O)NCCCN3CCCCC3C)cc2NC1=O (stereo unspecified) | 16 | -19 | i | 11 | i | 9
Cc1nn(Cc2ccccc2)c(C)c1C(=O)N1CCN(S(=O)(=O)/C=C/c2ccccc2)CC1 | x | x | x | 6 | i | -4
COc1ccc(NC(=O)c2cccc(S(=O)(=O)Nc3ccc(Br)cc3)c2)cn1 | 25 | -12 | 25* | -11 | i | 1
Cc1nn(-c2ccc(C(=O)N3CCN(S(=O)(=O)c4ccccc4C(F)(F)F)CC3)cc2)c(C)c1Cl | x | x | x | -29 | -5.8* | 13
Cn1cc(CCNCc2cn[nH]c2-c2ccc(-c3ccccc3)cc2)cn1 | -98 | -26 | i | -23 | i | -7
Cc1nn(Cc2c(F)c(F)c(F)c(F)c2F)c(C)c1NC(=O)c1cccc(COc2ccccc2Cl)c1 | -97 | -202 | i | -52 | i | -26
O=C(COC(=O)/C=C/c1ccc(F)cc1)NCC1CCCO1 (stereo unspecified) | x | x | x | -20 | i | 28
COC(=O)CSc1nnc(-c2ccc(NS(=O)(=O)c3ccccc3)cc2)o1 | -11 | -5 | 25* | 1 | i | 8
CCS(=O)(=O)Nc1cccc(-c2ccc3nnc(-c4cccnc4)n3n2)c1 | 24 | -19 | i | 8 | i | -13
COc1ccc(NC(=O)c2ccc(S(=O)(=O)N(C)c3ccccc3)cc2)cn1 | -2 | -28 | i | 8 | i | 9
CC1CCC(NC(=O)CN2C(=O)C3CC=CCC3C2=O)CC1 (stereo unspecified) | x | x | x | 11 | i | 7
Cc1ccc(C(c2cc(Cl)c3cccnc3c2O)N2CCN(C)CC2)cc1 (stereo unspecified) | 66* | 27 | i | -44 | i | 33
COc1ccc(CC(=O)Nc2cccc(-c3nnc(-c4ccc(C)cc4)o3)c2)cc1OC | -38 | -12 | 25* | 3 | i | 45
SMILES | aSyn 5UTR inh | KLF5 inh | ANO1 block | 697 NFkB inh | ANO1 activ | Jurkat NFkB inh
O=C(NCc1ccc2c(c1)OCO2)C1CCN(S(=O)(=O)c2ccc(Br)s2)CC1 | 28 | -20 | i | -21 | -6.9* | -5
O=C(c1ccc(Br)cc1)N1CCCC(c2nc(-c3cccs3)no2)C1 (stereo unspecified) | -11 | -5 | i | 9 | i | -2
O=C(NNC(=O)c1ccccc1F)c1cccc(-n2cccc2)c1 | -74 | x | i | -37 | i | 7
CN(C)c1ccc(/C=C2\SC(=O)N(CCc3nnc(N)s3)C2=O)cc1 | 80* | -36 | i | -105 | i | -17
CCN(CC(=O)NC(=O)NC1CCCC1)Cc1ccccc1 | -13 | x | i | 14 | i | 7
CCN(C(=O)CCc1nc(-c2ccc(OC)cc2)no1)c1cc(OC)ccc1OC | x | 11 | 25* | -11 | i | -11
COc1ccc(CCN2CCC(Nc3nc4ccccc4n3Cc3ccc(F)cc3)CC2)cc1 | 103* | -29 | i | -17 | i | 48
Cc1cc([N+](=O)[O-])nn1CC(=O)NCc1ccccc1 | -4 | 14 | i | 2 | i | 0
CCCCN(C)S(=O)(=O)c1ccc(C(=O)Nc2nnc(-c3cccs3)o2)cc1 | 81* | 25 | i | -29 | x | 3
Cc1cc(C)cc(OCCNC(=O)c2cc(S(=O)(=O)N3CCOCC3)ccc2F)c1 | -2 | 7 | i | 11 | i | 3
CCOc1ccc(S(=O)(=O)NCCC(=O)NCc2ccc(OC)c(OC)c2)cc1 | x | x | x | 24 | i | 2
CC12CCC(=O)N1C(C(=O)Nc1cc(C(F)(F)F)ccc1N1CCCCC1)CS2 (stereo unspecified) | 5 | x | i | -1 | i | 10
CC1(C)CC[C@]2(C(=O)n3ccnc3)CC[C@]3(C)[C@H](C(=O)C=C4[C@@]5(C)C=C(C#N)C(=O)C(C)(C)[C@@H]5CC[C@]43C)[C@@H]2C1 | x | x | x | x | -15* | x
CCN(CC(=O)NCc1cccs1)C(=O)c1ccc(NS(=O)(=O)c2cccc([N+](=O)[O-])c2)cc1 | 4 | x | i | -3 | i | -1
Cc1ccc(S(=O)(=O)N2CCCCC2)cc1NC(=O)C1CCC1 | x | x | x | 19 | i | 4
OCC1(Cc2ccccc2)CCN(Cc2cnc(-c3cccc4ccccc34)nc2)CC1 | -5 | 11 | i | 14 | i | 12
CCCCCCCCCS(=O)(=O)N/N=C/c1cccc([N+](=O)[O-])c1 | 15 | -23 | 100* | 9 | i | 6
C=CCn1c(SCC(=O)NC(=O)Cc2ccccc2)nnc1-c1ccccc1F | x | x | x | -5 | i | 12
CCOC(=O)c1ccc(NC(=O)NC2CC3CCC(C2)N3Cc2nnnn2Cc2ccco2)cc1 (stereo unspecified) | 13 | 8 | i | 3 | -47* | 7
CCCC(=O)NC(c1ccccc1)c1ccc2cccnc2c1O (stereo unspecified) | 65* | 89* | i | -38 | i | 39
N#Cc1ccccc1Sc1ccccc1C(=O)NCC(c1ccco1)N1CCCC1 (stereo unspecified) | 4 | x | i | -3 | i | 1
COc1cccc(CNn2cnnc2)c1OCc1ccccc1F | -1 | -23 | i | 6 | i | 0
Cc1ccccc1CS(=O)(=O)c1nnc([C@H](Cc2ccccc2)NC(=O)OC(C)(C)C)o1 | 20 | 7 | i | -18 | -5.2* | 15
